From PubChem BioAssay AID1359 (The Scripps Research Institute Molecular Screening Center, 2008) come the findings set out here.

Molecules are shown by their SMILES. In all, about 220,000 compounds went through this assay and about 970 (0.44%) were called active. Many of the other results were omitted from the sample, so actives are more common in it than they were. Unmarked numbers belong to inactive results. Rule as the data show it: active = activation above about 27%; inactive = the rest.

The target in this test is Neuropeptide Y receptor type 2 (Homo sapiens) (UniProt P49146). Description: human Y2 receptor positive modulation or activation – cell-based, primary screen (AID 1359).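 Also: cells stimulated with NPY near EC25 plus isoproterenol at EC100; 0% = vehicle plus submaximal agonist and 100% = vehicle plus saturating agonist.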 The conditions noted are these: cells expressing NPY-Y2, potentiator/agonist read-out; at 3.6 µM; stronger effect = higher value.
Sequence of Neuropeptide Y receptor type 2 (Homo sapiens) (P49146 whole entry, looked up): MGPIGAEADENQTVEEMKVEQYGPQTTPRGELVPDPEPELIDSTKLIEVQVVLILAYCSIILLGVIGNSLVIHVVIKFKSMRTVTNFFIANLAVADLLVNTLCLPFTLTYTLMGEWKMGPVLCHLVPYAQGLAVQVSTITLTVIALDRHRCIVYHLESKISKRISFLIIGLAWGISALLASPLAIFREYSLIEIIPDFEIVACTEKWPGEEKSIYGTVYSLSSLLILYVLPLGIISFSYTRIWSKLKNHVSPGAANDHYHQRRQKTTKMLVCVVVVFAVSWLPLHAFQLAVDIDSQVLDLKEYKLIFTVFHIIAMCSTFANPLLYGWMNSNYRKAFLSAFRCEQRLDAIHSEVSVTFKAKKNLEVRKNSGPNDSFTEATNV
In the case of `Cc1ccc(C)c2c1cc(C)c1nnc(SCC(=O)Nc3cccc(C(=O)O)c3)n12`, the activation is -10%.

As for `O=C1CCCC(O)=C1N=Nc1ccc(S(=O)(=O)N2CCOCC2)cc1`, the activation was 4.38%.

Take `Cc1ccccc1-n1nnc2c(=O)oc3ccccc3c21`: the activation was 32.7% (active). The result for `CC(C)COP(=O)(c1ccc(N(C)C)cc1)C(Nc1ccccc1)c1cccnc1` (stereo unspecified) reads 4.54%. Regarding `Cc1cc(C)c(NC(=O)c2oc3ccccc3c2COc2ccccc2)c(C)c1`, the activation was -12.9%. To `COc1ccc(NS(=O)(=O)c2cc(NC(=O)CC(=O)c3ccc([N+](=O)[O-])cc3)ccc2C)cc1` belongs -11.2%; to `CCOc1cc(/C=N/NC(=O)OC)ccc1OCCSc1ccc(Cl)cc1`, 3.6%. Take `Cc1noc(COc2ccccc2OCc2onc(C)c2Cl)c1Cl`: the activation is 0.6%.

With `O=C(NC(Nc1nc2ccc([N+](=O)[O-])cc2s1)(C(F)(F)F)C(F)(F)F)c1ccccc1`, the activation is 61.7% (active).

With `CCOC(=O)c1sc2nc(C)[nH]c(=O)c2c1C`, the activation was -3.44%. Consider `Cc1ccc(S(=O)(=O)/N=C(\N)c2ccc(F)cc2)cc1`, for which the activation is 9.83%.

For the compound `NC(=O)C1(N2CCCCC2)CCN(C(=S)Nc2ccc(Cl)cc2)CC1`, the activation is 4.89%. For the compound `COc1ccc(NC(=O)c2cn(-c3ccccc3)nc2SC)cc1`, the activation was -16%. Turning to `COC(=O)CSc1nc2c(c(C3CC=CCC3)c1C#N)CCC2` (stereo unspecified), the activation is -6.44%. Regarding `C#CCOCCOCCOCCNc1nc(N2CCN(C(=O)[C@H](CCCCN)n3cc([C@@H](N)C(C)CC)nn3)CC2)nc(N2CCN(C(=O)[C@H](Cc3ccc(O)cc3)n3cc([C@@H](N)C(C)CC)nn3)CC2)n1` (stereo partly specified), the activation is 104% (active). On to `O=C(O)CCC(=O)Nc1nc2ccc([N+](=O)[O-])cc2s1`, for which the activation is 0.15%. As to `Cc1nc2ccccc2c(C)c1C(=O)c1ccc(F)cc1`, the activation was -11.5%. In the case of `Cc1nn(CCOc2ccc(Br)cc2)c(C)c1[N+](=O)[O-]`, the activation was 14.5%. As for `Cc1cccc(C)c1NC(=O)C(c1ccccc1)N1CC(=O)Nc2ccccc21` (stereo unspecified), the activation was -1.44%.

Take `O=C(CC(=O)Nc1ccc(Cl)c(Cl)c1)N/N=C/c1ccc(O)cc1`: the activation is 7.69%. Consider `Cc1ccccc1OCC(O)CN1CCN(c2ccccn2)CC1` (stereo unspecified), for which the activation was 17.9%. Turning to `CCCCCCCC1(C)NC(=O)N(CC(=O)Nc2cc(C)on2)C1=O` (stereo unspecified), the activation was 8.45%. Regarding `COc1ccc(CN2CCN(Cc3cn(C)nc3-c3ccccc3)CC2CCO)c(C)c1C` (stereo unspecified), the activation is -18%. The result for `CN(C)c1ccc(CNC2C3CC4CC(C3)CC2C4)cc1` (stereo unspecified) reads 31.8% (active); that for `O=C(COC(=O)c1n[nH]c2ccccc12)NCc1ccccc1`, -3.06%.

As for `O=C1CC(Sc2ncn[nH]2)C(=O)N1c1ccccc1` (stereo unspecified), the activation is -10.2%. With `Cc1cccc(C)c1NC(=O)C1(C)c2cccc[n+]2CC(=O)N1Cc1cccs1` (stereo unspecified), the activation is -2.7%.

As to `O=C(Cn1cnc2ccccc2c1=O)NCC1COc2ccccc2O1` (stereo unspecified), the activation is 4.37%. To `O=C(NC(=S)Nc1cccc2c(O)cccc12)c1cccc(Br)c1` belongs -15.3%; to `Cc1noc(COc2ccccc2OCC(O)CNC(C)(C)C)n1` (stereo unspecified), 102% (active). The result for `COc1ccc(C(=O)C2CCCN(Cc3cccn3-c3ccccn3)C2)c(C)c1` (stereo unspecified) reads 89.8% (active); that for `Oc1c(Br)cc(/C=N/NC(=S)NCC2CCCO2)cc1Br` (stereo unspecified), 5.85%; that for `CC1(C)CC(=O)C(N=Nc2c(F)cccc2F)=C(O)C1`, 19.3%. In the case of `O=[N+]([O-])c1ccc(N2CCN(CC(O)COc3ccccc3)CC2)cc1` (stereo unspecified), the activation was -7.01%. To `Nc1c(-c2cccc(Cl)c2)cnn1-c1cccc([N+](=O)[O-])c1` belongs 43.3% (active); to `O=c1c2c3c(sc2n(CCN2CCCC2)c(=O)n1Cc1ccccc1)CCCCC3`, -17.9%; to `O=[N+]([O-])c1cccc(C2=NCCS2)c1`, 5.16%. To `C#CCOCCOCCOCCNc1nc(N2CCN(C(=O)[C@H](Cc3ccc(O)cc3)n3cc(C(N)CC(C)C)nn3)CC2)nc(N2CCN(C(=O)[C@H](CCC(=O)O)n3cc(C(N)[C@H](C)CC)nn3)CC2)n1` (stereo partly specified) belongs -9.15%; to `COc1ccc2c(c1)c1ncn(Cc3ccccn3)c(=O)c1n2C`, -3.5%; to `COc1ccccc1OCCNC(=O)c1cc([N+](=O)[O-])cc([N+](=O)[O-])c1`, -7.14%. Take `O=C(NC1C2CC3CC(C2)CC1C3)c1ccc(N2CCNCC2)c([N+](=O)[O-])c1` (stereo unspecified): the activation was 29.4%. For the compound `CC(Nc1ccccc1)c1cccnc1` (stereo unspecified), the activation is 40.2% (active).

For the compound `Cn1c(=O)c(Sc2ccc(Cl)cc2)c(O)c2ccccc21`, the activation is -8.34%.

For the compound `CC1CN(/C=C/C(=O)C(F)(F)F)CC(C)O1` (stereo unspecified), the activation was -5.05%. With `Cc1ccccc1Nc1c(-c2ccccc2)nc2ncccn12`, the activation was 22.6%.

Take `CCSc1nnc(NC(=O)Cc2ccccc2OC)s1`: the activation is -5.68%. For the compound `CCSc1nnc(NC(=O)c2ccc(C)cc2)s1`, the activation is 31.6% (active). The result for `Cc1cc(C(=O)N/N=C/c2ccc(O)c([N+](=O)[O-])c2)c(C)n1-c1ccc(F)cc1` reads 3.14%; that for `Cc1ccc(S(=O)(=O)N(Cc2ccc(Cl)cc2)c2ccccc2C(=O)NCc2cccnc2)cc1`, -13.3%. For the compound `CCCCNC(=S)N/N=C1\CCCCc2ccccc21`, the activation was 2.42%. Consider `CC(CO)NCC12CC3CC(CC(C3)C1)C2` (stereo unspecified), for which the activation is 2.65%. `CCOc1ccc(NC(=O)c2ccccc2NS(C)(=O)=O)cc1`: the activation is 2.32%. Turning to `Cc1nc([N+](=O)[O-])cn1CC(=O)Nc1ccc2c(c1)OCO2`, the activation is -19.2%. For the compound `O=C(c1ccc2c(c1)OCO2)N1CCOCC1`, the activation is 7.94%. As to `CC(C)OP(=O)(OC(C)C)C(Nc1ccccc1)c1cccc([N+](=O)[O-])c1` (stereo unspecified), the activation is -1.74%. To `Cc1ccccc1C(CC(=O)c1cccs1)C(C#N)C#N` (stereo unspecified) belongs 4.09%; to `COC(=O)c1ccc(NC(=O)c2ccccc2NS(=O)(=O)c2ccccc2)cc1`, 34.4% (active). For `COc1ccccc1NC(=S)N1CCC(NC(=O)C23CC4CC(CC(C4)C2)C3)CC1`, the activation is 1.71%.

Consider `Cc1cccn2c(CN(C)C3CCCc4ccccc43)c(C(=O)N3CCOCC3)nc12` (stereo unspecified), for which the activation was -13.5%. Consider `COc1cc([N+](=O)[O-])ccc1NC(=S)N1CCN(c2ccccn2)CC1`, for which the activation was -7.19%. To `CCN(C(=O)COc1cccnc1[N+](=O)[O-])C1CCS(=O)(=O)C1` (stereo unspecified) belongs -0.31%.
